Bioassay records: PubChem BioAssay, several laboratories
EBV gp42 inh: EBV gp42 inhibition; Q1HVG2; Fluorescence polarization binding assay, mP read-out; inhibition, % (tested at 21.74 µM); 220,000 tested, 0.42% active; AID 1085; in the data active means inhibition above about 50%
Target sequence (Q1HVG2 whole entry, looked up): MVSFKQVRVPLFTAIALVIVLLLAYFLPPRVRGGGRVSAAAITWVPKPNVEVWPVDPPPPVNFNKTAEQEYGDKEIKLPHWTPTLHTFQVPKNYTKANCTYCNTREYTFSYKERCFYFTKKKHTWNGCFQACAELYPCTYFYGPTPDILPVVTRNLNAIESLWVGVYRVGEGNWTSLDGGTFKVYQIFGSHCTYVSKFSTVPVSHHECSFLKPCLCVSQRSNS
E coli Lon inh: E. coli protease La inhibition. purified E. coli Lon protease, fluorescence polarization. 360,000 tested, 0.42% active. AID 602123. inhibition, % at 7.94 µM. P0A9M0; in the data active means inhibition above about 13%, passing the limit was not always enough;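 further: 0% = enzyme with probe and DMSO and 100% = no enzyme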
BCLXL inh: inhibitors of human Bcl-xL; Q07817; inhibition, % at 10.9 µM; 320,000 tested, 0.7% active; GST-Bcl-xL / FITC-Bim BH3 peptide fluorescence polarization; AID 2129;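 active means inhibition above the mean of all tested compounds plus 3 SD, cutoff set per campaign, cut at about 30% in these data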;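 further: 0% = DMSO wells and 100% = unlabeled Bim-BH3 peptide competitor; inhibitors lower millipolarization by displacing the labeled peptide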
MEX-5 binding: C. elegans MEX-5 TCR-2 RNA binding activity | 300,000 tested, 0.38% active | activity score (negative = inhibition of binding), % at 10 µM | AID 1832 | MEX-5/FITC-TCR2 RNA binding, fluorescence polarization; active compounds read low | Q9XUB2;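 active means inhibition past about -25% in most replicates, and total fluorescence under double the plate's negative control median, limit read from the data; inconclusive means replicates evenly split on the limit, or fluorescence at least double controls; inactive means too little inhibition in most replicates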;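 further: 0% = DMSO and -100% = 5 µM competing unlabeled TCR2 RNA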
GLD-1 TGE inh: GLD-1-TGE RNA interaction inhibition (C. elegans); Q17339; purified GLD-1 + fluorescein TGE RNA, fluorescence polarization; inhibition, % at 5.96 µM; 320,000 tested, 0.44% active;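 active means percent inhibition above a per-plate cutoff, the plate mean of test compounds plus 3 SD, cut at about 30% in these data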;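 further: 0% = DMSO wells with GLD-1 and probe and 100% = wells lacking GLD-1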
MCL1 BIM primary: inhibitors of human MCL1 binding to BIM-BH3 peptide; 320,000 tested, 0.68% active; GST-MCL1 / FITC-Bim-BH3 fluorescence polarization; Q07820; inhibition, % at 10.9 µM;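 active means inhibition above the mean inhibition of all tested compounds plus 3 SD, set per campaign, cut at about 40% in these data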;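 further: 0% = DMSO wells and 100% = unlabeled Bim-BH3 peptide control; higher means more loss of mP so more displacement of Bim peptide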
Target sequence (Q07820 whole entry, looked up): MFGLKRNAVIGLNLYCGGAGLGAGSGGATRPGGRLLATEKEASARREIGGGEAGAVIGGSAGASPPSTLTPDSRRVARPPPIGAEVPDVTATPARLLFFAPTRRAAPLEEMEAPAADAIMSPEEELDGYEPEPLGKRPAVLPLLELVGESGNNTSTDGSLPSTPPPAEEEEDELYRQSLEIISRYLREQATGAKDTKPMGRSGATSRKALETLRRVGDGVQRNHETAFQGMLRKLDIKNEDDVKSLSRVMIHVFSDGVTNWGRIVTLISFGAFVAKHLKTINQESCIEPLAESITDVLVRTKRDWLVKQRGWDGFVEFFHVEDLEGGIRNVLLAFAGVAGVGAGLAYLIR
Starred values were filed as active, the others as inactive; ? = inconclusive; . = no result given; + = active, no number. The list is not random: actives were taken first. Their share in the collection is about 1.5%.

SMILES | EBV gp42 inh | E coli Lon inh | BCLXL inh | MEX-5 binding | GLD-1 TGE inh | MCL1 BIM primary
Cc1ccc(S(=O)(=O)N2CCN(C)CC2c2ccccc2)cc1 (centres undefined) | . | 0 | 7 | . | 2 | -4
Cc1ccc(N2CC(C(=O)N(C)CC(=O)Nc3ccc(Cl)c(C(F)(F)F)c3)CC2=O)cc1 (centres undefined) | . | 1 | 9 | 1 | 11 | 8
CCc1nc2ccc(C(=O)NCCNC(C)=O)cn2c1N(CC)CCOC | . | -1 | . | . | . | .
Cc1ccccc1OC1C(=O)N(CC2CCCO2)C1c1ccc2c(c1)OCO2 (centres undefined) | -8 | -2 | 100* | -3 | 4 | 5
N#CC(C#N)=C(N)CSc1cccc[n+]1[O-] | -7 | 4 | 30* | -4 | 16 | 31
NC(=O)/C(=C\c1ccco1)NC(=O)c1ccco1 | . | -15 | . | . | . | .
Cc1c(C(=O)C(=O)N2CC=C(c3ccccc3)CC2)c2ccccc2n1C | 3 | -3 | 3 | -2 | 6 | 2
COc1cccc(N=Cc2ccc(O)cc2O)c1 | 22 | 3 | 43* | -1 | 24 | 43*
CC(=O)c1ccc(Nc2c3c(nc4ccccc24)CCCC3)cc1 | 86* | 2 | -4 | -4 | -7 | -8
COc1ccc(NC(=O)CN(c2ccc(OC)c(Cl)c2)S(=O)(=O)c2ccccc2)cc1 | . | 2 | 4 | 0 | 4 | 2
O=C(O)/C=C\c1ccccc1Oc1cccc(Cl)c1 | -17 | -4 | 32* | 0 | -2 | 2
CC1(C(=O)N2CCN(c3ccc([N+](=O)[O-])cc3)CC2)CC1(Cl)Cl (centres undefined) | . | -2 | 7 | 1 | 64* | 4
Cc1cccc(NC(=O)Nc2ccccc2)n1 | . | 10 | 4 | 0 | 0 | -6
COc1cccc(C(=O)N/N=C/c2ccc(OC3CSC3)cc2)c1 | -1 | -14 | -3 | 1 | 4 | -3
COc1ccccc1NC(=O)Cn1cnc2c(oc3ccccc32)c1=O | -22 | -5 | 4 | 0 | 3 | 2
O=C(CC1C(=O)NCCN1Cc1ccccn1)NCCc1ccccc1F (centres undefined) | . | 13 | 30* | -1 | 21 | 34
CCOc1ccc(CCNC(=O)CS(=O)Cc2nc(-c3ccccc3C)oc2C)cc1OCC (centres undefined) | . | 7 | 2 | 1 | -1 | -4
Cc1cc(=O)oc2cc(OCC(=O)N/N=C/c3cc([N+](=O)[O-])ccc3O)ccc12 | 92* | -9 | 4 | -2 | 12 | 10
NC(=O)c1ccsc1NC(=O)COc1ccccc1 | -5 | 5 | 47* | -3 | 15 | 43*
CC(C)c1ccc(/C=C2\Oc3c(ccc(O)c3CN3CCN(C)CC3)C2=O)cc1 | -28 | -83 | 41* | -20 | -6 | 36
O=C(Nc1ccccc1C(=O)N1CCCCCC1)c1ccc(F)cc1 | . | 0 | -1 | 2 | 4 | -5
CNc1cncc(-c2ccc(OC)cc2OC)n1 | . | -3 | . | . | . | .
CC(C)(C)c1ccc(C(=O)Oc2ccc3c(c2)OCC3=O)cc1 | -9 | 2 | -1 | 3 | -6 | 2
N#C/C(=C/C1=C(N2CCOCC2)C(=C/c2ccccc2)/CC1)C(=O)Nc1ccccc1F | . | -65 | . | . | . | .
CCC(=O)OC1(C)C(=O)C=C2C=C(CCCCNC(=O)OC(C)(C)C)OC=C2C1=O (centres undefined) | . | . | 26 | -20 | 50* | 33
SMILES | EBV gp42 inh | E coli Lon inh | BCLXL inh | MEX-5 binding | GLD-1 TGE inh | MCL1 BIM primary
CCOC(=O)C1=C(CSc2nc3c(cc2C#N)CCC3)OC(N)=C(C#N)C1c1ccccc1 (centres undefined) | -16 | -13 | 13 | -1 | -68 | 6
Cc1ccc(CCN2C(Nc3ccccc3)=NC[C@@H]2C)cc1 | . | -11 | 2 | . | 1 | 6
Cn1ncc(N=Cc2c(O)ccc3ccccc23)c1C(=O)Nc1cccc(Cl)c1 | -9 | -3 | 31* | 3 | 10 | 46*
O=C(OCCN1C(=O)c2ccccc2C1=O)c1cc(S(=O)(=O)N2CCOCC2)ccc1F | -20 | 11 | 0 | -3 | -2 | -4
Nc1c(C(=O)N/N=C/c2cccnc2)oc2nc(-c3ccccc3)cc(-c3ccco3)c12 | -48 | -41 | -22 | -37* | -27 | -38
O=C(CN1C(=O)c2ccccc2C1=O)c1ccccc1 | -15 | -4 | -1 | -1 | -8 | -5
C[C@H]1CN([C@@H](C)CO)C(=O)c2cc(-c3cccc(C#N)c3)cnc2O[C@H]1CN(C)C(=O)c1ccccn1 | . | 0 | . | . | . | .
O=C(O)c1ccc(-c2ccc(/C=C3\NC(=O)N(Cc4ccc(Cl)cc4)C3=O)o2)cc1Cl | 20 | -13 | . | -32* | . | .
C=C1c2cc(OC)ccc2NC(=O)N1CC | 52* | -2 | 9 | -2 | -1 | 11
OCCNc1c2ccccc2nc2c(F)c(F)c(F)c(F)c12 | 29 | 1 | 30* | -4 | 16 | 32
CCOc1ccc(NC(=O)Nc2ccc(Cc3ccncc3)cc2)cc1 | -17 | -1 | 36* | 0 | 6 | 29
CN(C)c1cccc(C(=O)NCc2ccccc2)c1 | -2 | 0 | 2 | -2 | 5 | 3
COc1cc(C2C(C#N)=C(N)Oc3n[nH]c(-c4cccnc4)c32)cc(Br)c1O (centres undefined) | -15 | -11 | -1 | -34* | -9 | -6
COc1ccc(C(=O)NC2CC2)cc1OC1CCN(C(C)CSC)CC1 (centres undefined) | . | 12 | 31* | -12 | 15 | 27
CCOc1ccc(CN2CCNC(=O)C2CC(=O)NCCc2ccccn2)cc1 (centres undefined) | 7 | -4 | 14 | -4 | 12 | 8
Cc1cc(C)c(S(=O)(=O)Nc2cc(SCC(=O)O)c(O)c3ccccc23)cc1C | -1 | . | 19 | -56* | 12 | 27
N#CC1=C(N)C(C#N)(C#N)C(c2cccnc2)C2CN(C(=O)OCc3ccccc3)CC=C12 (centres undefined) | -6 | -15 | 16 | -7 | 10 | 18
CCn1c(CNC(=O)c2cccc(C)c2)nnc1SCC(=O)N1CCOCC1 | . | -6 | 5 | -1 | -4 | 9
COc1ccc(N2CCN(C(=O)CNC(=O)Cn3cnc4sc(C)c(C)c4c3=O)CC2)cc1 | . | 3 | 6 | 2 | 2 | 0
CCN1C(=O)/C(=C/c2c(C)nn(C)c2C)SC1=S | -2 | -22 | -19 | -30* | -15 | -17
O=C1/C(=C\c2ccc(O)cc2)SC(=S)N1Cc1ccccc1 | . | -309 | -21 | 21 | -42 | -28
Oc1ccc(N=Nc2nc(-c3ccccc3)c(-c3ccccc3)[nH]2)cc1 | -2 | -68 | -8 | 1 | 84* | -20
COc1cccc2cc(-c3nnc(SCC(=O)Nc4ccc(NC(C)=O)cc4)n3C)oc12 | . | -5 | -4 | -2 | 8 | -4
CC1(OC(=O)C2CCCC2)C(=O)C=C2C=C(c3ccsc3)N(Cc3ccco3)C=C2C1=O (centres undefined) | -3 | -4 | 34* | -3 | 12 | 38
CC(=O)c1ccc(-c2ccc(/C=C(/Sc3n[nH]c(C)n3)C(=O)O)o2)cc1 | -21 | -31 | -8 | -35* | -22 | -16
